The first assay relates to GAK. The note with it: concentration: 1 μM, replicates: in singlicate; n = 1.
In the case of `O=C(NCCNc1ccnc(Nc2ccc(F)cc2)n1)c1cc2ccccc2s1` [GSK1379874], the “%Inh” value is given as 0%.

`Cc1nnc(-c2ccc3occ(-c4ccc(C(C)O)cc4)c3c2)o1` (centres unmarked): the “%Inh” value turned out to be 0%.

As for `NS(=O)(=O)CCc1cccc(Nc2nccc(-c3c(-c4cccc(NC(=O)c5c(F)cccc5F)c4)nn4ccccc34)n2)c1` [GSK336735], the “%Inh” value is reported as 28%.

In the case of `NS(=O)(=O)c1cccc(-c2ccc3nccc(-c4cccc(S(N)(=O)=O)c4)c3c2)c1` [GW867253], the “%Inh” value came out at 14%.

For the molecule `Cc1nnc(-c2ccc(C)c(-c3ccc(C(=O)Nc4ccc(NS(C)(=O)=O)cc4)cc3)c2)o1` [GW702865], the “%Inh” value amounted to 0%.

As for `Cl.Nc1ncnc2occ(-c3ccc(NC(=O)Nc4cc(C(F)(F)F)ccc4F)cc3)c12` [SB-707548], the “%Inh” value came to 0%.

`O=C(NCCCN1CCOCC1)c1cccc(Nc2nccc(Nc3ccc(Oc4ccccc4)cc3)n2)c1` [GW663929]: the “%Inh” value was 33%.

As for `O=C(c1ccc(-c2cc(-c3c[nH]nc3-c3ccccn3)ccn2)cc1)N1CCOCC1` [GW812171], the “%Inh” value was 34%.

On to `CN1c2ccc(NCc3ccc(F)cc3)cc2-c2c(cnn2C)S1(=O)=O`, for which the “%Inh” value is reported as 0%.

For the molecule `Cc1nnc(-c2ccc3ncc(-c4ccc(S(C)=O)cc4)n3c2)o1` (centres unmarked), the “%Inh” value was 9%.

In the case of `COc1cc2ncn(-c3cc(OCc4sccc4Cl)c(C(N)=O)s3)c2cc1OC` [GSK448459], the “%Inh” value turned out to be 86%.

Turning to `[2H]C([2H])(c1cccc(C(F)(F)F)c1C)n1ccn2c(=O)nc(N3CCOCC3)cc12` [GSK2336394], the “%Inh” value was found to be 0%.

Consider `Cl.Oc1cccc(Nc2ccnc3cc(-c4ccncc4)ccc23)c1` [GW494601], for which the “%Inh” value came to 76%.

On to `CCc1nc(-c2cccc(C)c2)c(-c2ccnc(NCc3ccccc3)c2)s1`, for which the “%Inh” value is reported as 11%.

In the case of `CN(C(=O)c1ccc(-c2cc(-c3c[nH]nc3-c3ccccn3)ccn2)cc1)C1CCOCC1` [GW810083], the “%Inh” value came out at 9%.

In the case of `O=C(NOCC1CC1)c1ccc(F)c(F)c1Nc1ccc(I)cc1Cl`, the “%Inh” value came to 0%.

Take `N#Cc1ccc(-c2cc(-c3c[nH]nc3-c3ccccn3)ccn2)cc1` [GW693028]: the “%Inh” value was 69%.

In the case of `CN1c2ccc(CNc3ccc(F)cc3)cc2-c2c(cnn2C)S1(=O)=O`, the “%Inh” value is reported as 0%.

Consider `O=c1cc(N2CCOCC2)nc2n(Cc3cccc(C(F)(F)F)c3)ccn12` [GSK2297543], for which the “%Inh” value was 0%.

With `O=C(NCCNc1ccnc(Nc2ccc(F)cc2)n1)Nc1ccccc1F` [GSK1379880], the “%Inh” value turned out to be 0%.

For `COc1cc2c(cc1OC[C@@H](O)CO)ncc1c3ccc(C#N)cc3[nH]c21`, the “%Inh” value was found to be 98.9%.

Take `CCCCCc1nc2c(N)ncnc2n1CCCCC` [SKF-97255]: the “%Inh” value was found to be 0%.

Turning to `O=C(Nc1cccc(-c2nn3ncccc3c2-c2ccnc(Nc3cccc(C(F)(F)F)c3)n2)c1)c1c(F)cccc1F` [GSK299495], the “%Inh” value is 1%.

For the molecule `O=c1cc(N2CCOCC2)nc2n(Cc3cccc4ccccc34)ccn12` [GSK2333389], the “%Inh” value stood at 1%.

With `Cc1c(Cn2c(C)nn3c(=O)cc(N4CCOC(C)C4)nc23)cccc1C(F)(F)F` (centres unmarked) [GSK2344444], the “%Inh” value worked out at 0%.

`O=C1NC(=O)C(N2CCc3ccccc32)=C1c1cccc(Cl)c1` [SB-408010]: the “%Inh” value was 10%.

With `N#Cc1c(N2CCOCC2)sc(-c2ccn[nH]2)c1-c1ccc(Cl)cc1`, the “%Inh” value was 0%.

For `Cn1cc(-c2ccc3c(c2)CCN3C(=O)Cc2ccccc2Cl)c2c(N)ncnc21` [GSK2608885], the “%Inh” value came to 33%.

Turning to `COc1cc(Nc2nccc(N3CCC(NC(=O)c4cccc(NC(C)=O)c4)C3)n2)cc(OC)c1OC` (centres unmarked) [GSK1379754], the “%Inh” value amounted to 44%.

On to `COc1ccc(S(=O)(=O)NC2CCN(c3cc(C)nc(Nc4cccc(C#N)c4)n3)CC2)cc1.O=C(O)C(F)(F)F` [GSK1653539], for which the “%Inh” value came out at 0%.

For `COc1cc2c(cc1OCCN1CCN(C)CC1)ncc1c3ccc(C#N)cc3[nH]c21`, the “%Inh” value was found to be 99.6%.

Regarding `O=C(Nc1n[nH]c2cc(-c3cccc(F)c3)ccc12)C1CC1` [SB-735464], the “%Inh” value turned out to be 9%.

Take `Cc1cccc(-c2nc(Nc3ccc4ncsc4c3)c3ccccc3n2)n1` [GW867588]: the “%Inh” value is listed as 0%.

Take `Nc1nccc(-c2c(-c3ccc(F)cc3)ncn2C2CCN(CC(F)(F)F)CC2)n1` [SB-236560]: the “%Inh” value stood at 15%.

For the molecule `COc1ccc(Nc2nccc(N3CCC(NC(=O)Nc4cccc(C(C)=O)c4)C3)n2)cc1` (centres unmarked) [GSK1379731], the “%Inh” value was determined as 0%.

A further assay concerns T1, GCN2(Kin.Dom.2,S808G).
T1 construct: gene EIF2AK4
The note with it: concentration: 1 μM, replicates: in singlicate; n = 1.
Turning to `O=C(NCCNc1ccnc(Nc2ccc(F)cc2)n1)c1cc2ccccc2s1` [GSK1379874], the “%Inh” value is given as 0%.

`Cc1nnc(-c2ccc3occ(-c4ccc(C(C)O)cc4)c3c2)o1` (centres unmarked): the “%Inh” value stood at 23%.

With `NS(=O)(=O)CCc1cccc(Nc2nccc(-c3c(-c4cccc(NC(=O)c5c(F)cccc5F)c4)nn4ccccc34)n2)c1` [GSK336735], the “%Inh” value amounted to 87%.

As to `NS(=O)(=O)c1cccc(-c2ccc3nccc(-c4cccc(S(N)(=O)=O)c4)c3c2)c1` [GW867253], the “%Inh” value came out at 3%.

Consider `Cc1nnc(-c2ccc(C)c(-c3ccc(C(=O)Nc4ccc(NS(C)(=O)=O)cc4)cc3)c2)o1` [GW702865], for which the “%Inh” value is listed as 10%.

As to `Cl.Nc1ncnc2occ(-c3ccc(NC(=O)Nc4cc(C(F)(F)F)ccc4F)cc3)c12` [SB-707548], the “%Inh” value was 8%.

As for `O=C(NCCCN1CCOCC1)c1cccc(Nc2nccc(Nc3ccc(Oc4ccccc4)cc3)n2)c1` [GW663929], the “%Inh” value came to 36%.

Consider `O=C(c1ccc(-c2cc(-c3c[nH]nc3-c3ccccn3)ccn2)cc1)N1CCOCC1` [GW812171], for which the “%Inh” value is reported as 0%.

`CN1c2ccc(NCc3ccc(F)cc3)cc2-c2c(cnn2C)S1(=O)=O`: the “%Inh” value amounted to 0%.

Take `Cc1nnc(-c2ccc3ncc(-c4ccc(S(C)=O)cc4)n3c2)o1` (centres unmarked): the “%Inh” value is 0%.

Take `COc1cc2ncn(-c3cc(OCc4sccc4Cl)c(C(N)=O)s3)c2cc1OC` [GSK448459]: the “%Inh” value is 7%.

Regarding `[2H]C([2H])(c1cccc(C(F)(F)F)c1C)n1ccn2c(=O)nc(N3CCOCC3)cc12` [GSK2336394], the “%Inh” value is 0%.

As to `Cl.Oc1cccc(Nc2ccnc3cc(-c4ccncc4)ccc23)c1` [GW494601], the “%Inh” value is on record as 0%.

As to `CCc1nc(-c2cccc(C)c2)c(-c2ccnc(NCc3ccccc3)c2)s1`, the “%Inh” value is reported as 11%.

With `CN(C(=O)c1ccc(-c2cc(-c3c[nH]nc3-c3ccccn3)ccn2)cc1)C1CCOCC1` [GW810083], the “%Inh” value came to 2%.

As to `O=C(NOCC1CC1)c1ccc(F)c(F)c1Nc1ccc(I)cc1Cl`, the “%Inh” value was found to be 0%.

For the molecule `N#Cc1ccc(-c2cc(-c3c[nH]nc3-c3ccccn3)ccn2)cc1` [GW693028], the “%Inh” value worked out at 0%.

Turning to `CN1c2ccc(CNc3ccc(F)cc3)cc2-c2c(cnn2C)S1(=O)=O`, the “%Inh” value is 15%.

As for `O=c1cc(N2CCOCC2)nc2n(Cc3cccc(C(F)(F)F)c3)ccn12` [GSK2297543], the “%Inh” value was 0%.

As to `O=C(NCCNc1ccnc(Nc2ccc(F)cc2)n1)Nc1ccccc1F` [GSK1379880], the “%Inh” value is reported as 3%.

Regarding `COc1cc2c(cc1OC[C@@H](O)CO)ncc1c3ccc(C#N)cc3[nH]c21`, the “%Inh” value is recorded as 82%.

For the molecule `CCCCCc1nc2c(N)ncnc2n1CCCCC` [SKF-97255], the “%Inh” value is reported as 4%.

In the case of `O=C(Nc1cccc(-c2nn3ncccc3c2-c2ccnc(Nc3cccc(C(F)(F)F)c3)n2)c1)c1c(F)cccc1F` [GSK299495], the “%Inh” value turned out to be 8%.

For `O=c1cc(N2CCOCC2)nc2n(Cc3cccc4ccccc34)ccn12` [GSK2333389], the “%Inh” value is recorded as 1%.

For the molecule `Cc1c(Cn2c(C)nn3c(=O)cc(N4CCOC(C)C4)nc23)cccc1C(F)(F)F` (centres unmarked) [GSK2344444], the “%Inh” value amounted to 0%.

Regarding `O=C1NC(=O)C(N2CCc3ccccc32)=C1c1cccc(Cl)c1` [SB-408010], the “%Inh” value is reported as 17%.

Consider `N#Cc1c(N2CCOCC2)sc(-c2ccn[nH]2)c1-c1ccc(Cl)cc1`, for which the “%Inh” value is given as 0%.

For `Cn1cc(-c2ccc3c(c2)CCN3C(=O)Cc2ccccc2Cl)c2c(N)ncnc21` [GSK2608885], the “%Inh” value was determined as 81%.

For the molecule `COc1cc(Nc2nccc(N3CCC(NC(=O)c4cccc(NC(C)=O)c4)C3)n2)cc(OC)c1OC` (centres unmarked) [GSK1379754], the “%Inh” value came to 17%.

Regarding `COc1ccc(S(=O)(=O)NC2CCN(c3cc(C)nc(Nc4cccc(C#N)c4)n3)CC2)cc1.O=C(O)C(F)(F)F` [GSK1653539], the “%Inh” value turned out to be 0%.

`COc1cc2c(cc1OCCN1CCN(C)CC1)ncc1c3ccc(C#N)cc3[nH]c21`: the “%Inh” value was 90.8%.

On to `O=C(Nc1n[nH]c2cc(-c3cccc(F)c3)ccc12)C1CC1` [SB-735464], for which the “%Inh” value is listed as 0%.

Turning to `Cc1cccc(-c2nc(Nc3ccc4ncsc4c3)c3ccccc3n2)n1` [GW867588], the “%Inh” value amounted to 4%.

Consider `Nc1nccc(-c2c(-c3ccc(F)cc3)ncn2C2CCN(CC(F)(F)F)CC2)n1` [SB-236560], for which the “%Inh” value is given as 48%.

With `NCCNS(=O)(=O)c1ccc(-c2ccnc3[nH]ccc23)cc1` [GSK977617], the “%Inh” value stood at 0%.

On to `COc1ccc(Nc2nccc(N3CCC(NC(=O)Nc4cccc(C(C)=O)c4)C3)n2)cc1` (centres unmarked) [GSK1379731], for which the “%Inh” value came out at 0%.

These data come from publication PMC5540273 (PLoS ONE, 2017).
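Note: KINOMEscan kinase panel screen.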
